± gives the standard deviation of the averaged measurements.
What was measured:
Details in all cases: concentration: 10 µM; 24 h
HCC1569 [1] = assay: cell number relative to DMSO (% of DMSO); higher = more cells (less growth inhibition / toxicity)
Summary of the method: (§1)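 H1.0 nuclear intensity or cell number is stated as percent of the plate control, based on the median of replicates, and HCC1569 values were smoothed for positional effects. These came from HCC1569 and TDF cells treated with compounds at 10 µM for 24 h at 37 °C in triplicate, then fixed in 3.7% formaldehyde and stained with a rabbit anti-H1.0 antibody, an AlexaFluor 647 secondary and DAPI.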

TDF [2] = assay: as above
Summary of the method: as §1

TDF [3] = assay: H1.0 immunofluorescence intensity relative to DMSO (% of DMSO); higher = stronger H1.0 induction, active = 120 or more
Summary of the method: as §1

HCC1569 [4] = assay: H1.0 immunofluorescence intensity relative to DMSO (% of DMSO); higher = stronger H1.0 induction, active = 140 or more
Summary of the method: as §1
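For H1.0 immunofluorescence intensity relative to DMSO in this document: TDF is a line of transformed human dermal fibroblasts of mesenchymal origin.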
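For cell number relative to DMSO in this document: TDF denotes transformed human dermal fibroblasts of mesenchymal origin.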

Row | Compound | cell number (HCC1569 [1]) | cell number (TDF [2]) | H1.0 immunofluorescence intensity (TDF [3]) | H1.0 immunofluorescence intensity (HCC1569 [4])
1 | CC(C)(C)c1ccc(S(=O)(=O)NCc2ccc(C(=O)Nc3cccnc3)cc2)cc1 | 98.2 | 108 | 86.8 (inactive) | 107 (inactive)
2 | O=C1CC(c2ccc(O)c(O)c2)Oc2c1ccc(OC1OC(CO)C(O)C(O)C1O)c2O (centres undefined) [Flavanomarein] | 102 | 98.6 | 94.9 (inactive) | 99.9 (inactive)
3 | Cl.Cl.O=S(=O)(c1cccc2cnccc12)N1CCCNCC1 | 107 | 95 | 99.5 (inactive) | 94.3 (inactive)
4 | CN(C)CCC=C1c2ccccc2C=Cc2ccccc21.Cl [Cyclobenzaprine hydrochloride] | 99.3 | 103 | 109 (inactive) | 110 (inactive)
5 | OCC1OC(n2cnc3c(Nc4ccccc4)ncnc32)C(O)C1O (centres undefined) [N6-Phenyladenosine] | 101 | 118 | 86.1 (inactive) | 104 (inactive)
6 | CCCCN1CCC(COC(=O)c2cc(Cl)c(N)c3c2OCCO3)CC1.Cl | 102 | 108 | 97.7 (inactive) | 104 (inactive)
7 | CC1CCC2(C(=O)O)CCC3(C)C(=CCC4C5(C)CC(O)C(O)C(C)(CO)C5CCC43C)C2C1C (centres undefined) [Asiatic acid] | 104 | 99.6 | 101 (inactive) | 94.7 (inactive)
8 | O=C1CCC(c2ccc(-n3ccnc3)cc2)=NN1 [Imazodan] | 95.5 | 93.8 | 103 (inactive) | 118 (inactive)
9 | CCOC(=O)[C@H](CCc1ccccc1)N[C@@H](C)C(=O)N1C(=O)N(C)C[C@H]1C(=O)O.Cl | 107 | 99.6 | 100 (inactive) | 92.3 (inactive)
10 | O=C(O)C1=CC(=C(c2ccc(O)c(C(=O)O)c2)c2ccc(O)c(C(=O)O)c2)C=CC1=O [Aurintricarboxylic acid] | 102 | 113 | 89.4 (inactive) | 85.8 (inactive)
11 | NC1CCN(O)C1=O (racemic) | 101 | 104 | 84.3 (inactive) | 82.9 (inactive)
12 | C=C(C)C1CC=C(C(=O)O)CC1 (centres undefined) [Perillic acid] | 102 | 98.7 | 96.4 (inactive) | 92.9 (inactive)
13 | COC1=C(OC)C(=O)C(CCCCCCCCCCO)=C(C)C1=O [Idebenone] | 101.26 ± 0.079 | 96.02 ± 0.62 | 101 (inactive) | 102 (inactive)
14 | CCC1(C)CC(=O)NC1=O (centres undefined) [Ethosuximide] | 102 | 98.8 | 94.1 (inactive) | 88 (inactive)
15 | O=c1c2ccccc2nc2n1CCc1c-2[nH]c2ccccc12 [Rutaecarpine] | 102 ± 6.6 | 103.4 ± 0.87 | 94.9 (inactive) | 102 (inactive)
16 | C[N+](C)(C)CCOC(N)=O.[Cl-] [Carbachol] | 105 | 120 | 100 (inactive) | 96.9 (inactive)
17 | C[N+](C)(C)C(Cc1c[nH]c(=S)[nH]1)C(=O)[O-] [L-Ergothioneine] | 107 | 102 | 101 (inactive) | 100 (inactive)
18 | N[C@@H](Cc1c[nH]c2ccccc12)C(=O)O [L-Tryptophan] | 101 | 103 | 96.6 (inactive) | 108 (inactive)
19 | COc1cc2ccccc2cc1C(=O)OC(C)C(=O)NCc1ccc(F)cc1 (centres undefined) [IP3K Inhibitor] | 102 | 107 | 98.7 (inactive) | 115 (inactive)
20 | C=C1C(=CC=C2CCCC3(C)C2CCC3C(C)CCCC(C)(C)O)CC(O)CC1O (centres undefined) [1,25-Dihydroxyvitamin D3] | 104 | 106 | 95.2 (inactive) | 98.6 (inactive)
21 | O=C(Nc1ccccc1C(=O)Nc1ccc(CCO)cc1)c1ccc([N+](=O)[O-])cc1 [N-(4-(2-hydroxyethyl)phenyl)-2-(4-nitrobenzamido)benzamide] | 82.4 | 90.9 | 101 (inactive) | 144 (active)
22 | COc1ccc(-c2nn3c(-c4ccccn4)nnc3s2)cc1OC | 98 | 103 | 97.3 (inactive) | 111 (inactive)
23 | CC(C(=O)O)c1ccc(CC2CCCC2=O)cc1 (centres undefined) [loxoprofen] | 103 | 95.9 | 88.6 (inactive) | 92.6 (inactive)
24 | CC(C)(CN1C(=O)C(Cl)=C(Cl)C1=O)CN1C(=O)C(Cl)=C(Cl)C1=O | 86.4 | 101 | 89.8 (inactive) | 124 (inactive)
25 | CC1CS(=O)(=O)CCN1/N=C/c1ccc([N+](=O)[O-])o1 (centres undefined) | 96.4 | 102 | 98.5 (inactive) | 95.5 (inactive)
26 | CCCS(=O)(=O)Nc1ccc(F)c(C(=O)c2c[nH]c3ncc(Cl)cc23)c1F | 96.8 | 92.9 | 105 (inactive) | 111 (inactive)

Reference: the supplement of paper PMC7156485
